# Screening results as filed in PubChem.
# Pf Dd2 growth – Plasmodium falciparum Dd2 growth inhibition; Potency, µM (titrated, usually from 28.9 µM), hits mostly inhibitors; hit rate 4.3% among 120,000; AID 1347417; P. falciparum Dd2 growth, SYBR Green, 72 h; active = well fitted inhibition curve with a large enough effect; note: nearly all actives have a fitted effect of over 65% in size
#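 Infected erythrocytes (Dd2, 0.3% parasitemia, 2.5% hematocrit final) are added to compound in RPMI-1640/Albumax II medium, grown 72 h at 37C in low oxygen, then lysed with saponin/Triton-X containing SYBR Green and read by fluorescence.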
# Numbers stand for hits; - = inactive; [ ] = remark or other dose. This is one part of a sample in which hits are shown more often than they occur.
SMILES,Pf Dd2 growth
COc1cccc(CC(=O)N2CCC3(CC2)CC(N(Cc2ccccc2)C2CC2)CCO3)c1 (stereo unspecified),-
CC1(C)[C@H](Cc2cc(COc3ccccc3)on2)C[C@@H]1NC(=O)Nc1ccccc1,10µM
COc1ccc(CC(=O)N2CCC3(CC2)c2nccn2-c2ccccc2CN3C)cc1,-[5.79 µM]
CC1=C[C@@H](CNC(=O)c2ccccc2)[C@H](C(C)C)C[C@H]1Cc1nc2ccc(C)cc2[nH]1,-
COc1cc2nc(SCC(=O)Nc3cccc(C)c3)n3nc(-c4ccccc4)nc3c2cc1OC,-
CC1Oc2ccc(NC(=O)C3CCCC3)cc2CN(Cc2ccc(F)cc2)C1=O (stereo unspecified),-
Cc1cccc(OCC(=O)N2[C@H]3CC[C@@H]2c2cnc(C)nc2C3)c1,-
CNC(=O)c1cc(-c2cccnc2)cc2c1OCCN2Cc1cccnc1,-
CC1=C[C@@H](CN(C)CCO)[C@H](C(C)C)C[C@H]1Cc1nnc(-c2ccccc2F)o1,13µM
CN(Cc1nc2c(s1)CCCC2)C(=O)CN1C(=O)CSc2ccccc21,-
CCN(CC)S(=O)(=O)c1cccc(C(=O)Nc2ccccc2C(=O)Nc2ccc(OC)cc2)c1,7.1µM
CCOCCn1c(=O)[nH]c2cc(C(=O)NCCc3scnc3C)ccc21,-
Cc1ccc2c(c1)N(CCC(=O)NCc1ccccc1Cl)C(=O)CO2,-
CCOc1ccc(C(=O)NCCn2cccc2-c2nc(-c3ccccc3)no2)cc1OCC,10µM
COc1ccc(NC(=O)c2cc(-c3ccc[nH]3)n[nH]2)c(OC)c1,-
COc1ccc(-c2cc(C[C@H]3CNCC[C@H]3CC(=O)N(C)Cc3ccccc3)no2)cc1,10µM
COC(=O)c1ccc2nc(C[C@@H]3C[C@@H](C(C)C)[C@H](CNC(=O)CC4(CC(=O)O)CCCC4)C=C3C)[nH]c2c1,-
Clc1ccc(CNc2ncnc3onc(-c4ccc(Cl)cc4)c23)cc1,-
O=C1NCCCCCCN(C(=O)c2ccco2)[C@H]2CCCC[C@@H]12,-
CCc1noc(-c2cccn3c(CNC(=O)COc4cccc(C)c4)nnc23)n1,-
CNC(=O)[C@@H]1CN(S(=O)(=O)c2c(C)noc2C)C[C@H]1C1CCN(C)CC1,-
CCN(CCCNC(=O)c1cc2c(=O)n(CC)c3ccccc3c2s1)c1ccccc1,-
Cc1ccc(Cl)cc1N1CCN(C(=O)c2ccc3c(c2)N(Cc2ccc(F)cc2)CCS3)CC1,7.9µM
CCc1ccccc1OCC(=O)c1ccc2c(c1)N(CCCC(=O)N1CCOCC1)C(=O)CO2,-
Cc1noc(C)c1S(=O)(=O)N1CCCCC1CCn1cccn1 (stereo unspecified),-
SMILES,Pf Dd2 growth
CCOC(=O)C1(Cc2ccccc2F)CCCN(C(=O)c2ccc(-n3ccnc3)cc2)C1 (stereo unspecified),-
CN(C)c1ccc2ncc(Nc3cc(F)cc(N4CCOCC4)c3)n2n1,10µM
Cc1ccc(-c2noc([C@@H]3C[C@H](NC(=O)CC(C)(C)CC(=O)O)CN3C)n2)cc1,-
O=C([C@@H]1C[C@H](Oc2ccccc2)CN1C(=O)C1(c2ccccc2)CC1)N1CCCC1,1.8µM
COCC1CN(C2CCC2)CC12CCN(C(=O)Cc1ccccc1F)CC2 (stereo unspecified),5.62µM
NCCCC(=O)N1CCCC2(Cc3ccccc3CN2C(=O)c2ccccc2)C1 (stereo unspecified),-
CCS(=O)(=O)N1CCCCCCNC(=O)[C@@H]2C[C@@H](C(=O)N3CCc4ccccc4C3)C[C@@H]21,-
C=C(C)CNC(=O)CC1COc2ccc(C(=O)NCCOC)cc2N1C (stereo unspecified),-
COCCCNC(=O)c1cc(C)nc2onc(C3CCNCC3)c12,-
COC1CCN(C(=O)C(C)(C)Oc2nn(CCOc3ccccc3)c3ccccc23)CC1,-
COCCNc1ncccc1-c1noc([C@@H]2CCCN2Cc2ccc(C(=O)O)cc2)n1,-
O=C(N1CCN(S(=O)(=O)c2cccs2)CC1)N1CC2CC(C1)[C@H]1CCCC(=O)N1C2 (stereo partly specified),-
O=C(COc1ccccc1)Nc1ccc2c(c1)CN(CCc1ccc(F)cc1)C(=O)CO2,-
Cc1nn(C)c(C)c1C(=O)N1CCCC(c2ccc(C(=O)O)cc2)C1 (stereo unspecified),-
CCOC(=O)c1c(C)[nH]c(C)c1S(=O)(=O)N1CCC(C(=O)N2CCN(c3cccc(C)c3C)CC2)CC1,-
CN(Cc1ccc(F)cc1)Cc1ccnn1C,-
CC(C)CCN1CCC(O)(c2csc(CN3CCc4ccccc4C3)n2)CC1,13µM
COCCOCC(=O)N1CCCN(S(=O)(=O)c2ccccc2)CCC(=O)NCC1,-
CNc1cc(C2CC(NS(=O)(=O)c3ccc(Cl)s3)C2)nc(N)n1 (stereo unspecified),7.94µM
O=C(Nc1ccc2c(c1)OCO2)C1CCCN(c2cnn(Cc3ccccc3)c(=O)c2)C1 (stereo unspecified),10µM
O=C(c1ccccc1OCC1CCCN(Cc2ccc(O)c(F)c2)C1)N1CCCCC1 (stereo unspecified),-
CCC(=O)N1CC(C(N)=O)C2(CCOCC2)C1 (stereo unspecified),-
CCOc1cccc(CN2C[C@@H](CO)[C@H](c3nc(C)no3)C2)c1,-
CN1CCC(OC2CCN(C(=O)c3ccccn3)CC2)CC1,-
O=C(Cc1ccccc1F)N1CCC2(CCCCO2)CC1,-
SMILES,Pf Dd2 growth
COCC(=O)N1CCCC(c2noc(COC)n2)C1 (stereo unspecified),-
O=C1N(Cc2ccccc2)c2ccccc2C12CCN(Cc1cncs1)C2 (stereo unspecified),-
CC(C)n1nc(OC(C)(C)C(=O)NC2CCOCC2)c2cc(CN3CCOCC3)ccc21,-
CC(NC(=O)c1ccccc1)c1nc2ccccc2n1Cc1ccc(Cl)cc1 (stereo unspecified),-
COc1cc(C2c3c(oc4ccc(C)cc4c3=O)C(=O)N2Cc2ccc(F)cc2)ccc1O (stereo unspecified),-
O=C(NCc1nnc2c(-c3nc(C4CC4)no3)cccn12)c1cc(F)ccc1F,-
C[S+](=O)([O-])N1CC2(CCN(C3COC3)CC2)Cc2ccccc21,-
O=C(C1CCCC1)N1CCc2nc(-c3ccc(Cl)cc3)nc(-c3ccccc3)c2C1,-
Cc1cnc(C(=O)N2CCC(N3C[C@H](O)C[C@H]3C(=O)NC3CCCCC3)CC2)cn1,-
O=C(c1cccc(F)c1)N1CCN(c2cc(-c3ccc(Cl)cc3)[nH]n2)CC1,-
O=C(CN1CCCc2nc(C3CC3)ncc2C1=O)NCCc1c[nH]c2ccccc12,10µM
CC(=O)N1CCN(C[C@@H]2C=C(C)[C@H](Cc3nnc(-c4cccnc4)o3)C[C@H]2C(C)C)CC1,7.9µM
C[S+](=O)([O-])N1CC2(CCN(Cc3c[nH]c4ccccc34)CC2)Cc2ccccc21,11.2µM
C[C@H]1[C@@H]2[C@@H](O)C([C@H](C)C(=O)NCc3ccccc3)CC[C@@]2(C)CC[C@@H]1NC(=O)c1ccccc1 (stereo partly specified),-
COc1cccc(NC(=O)N2CCCC(Cn3c(C)nc4cccnc43)C2)c1 (stereo unspecified),-
COC(=O)c1ccccc1NC(=O)Cn1c(=O)nc(-c2ccccc2)c2cc(Cl)ccc21,-
CN1C[C@@H]2CCCN3CCC[C@@H]([C@H]23)[C@H]1CCCC(=O)NCCN1CCCC1,-
COc1ccc(N2CCN(C(=O)Nc3nc(C)ns3)CC2(C)C)cc1,-
COc1ccc(CNC(=O)C[C@@H]2CCNC[C@@H]2Cc2cc(-c3ccc(OC)cc3)on2)cc1,-
COc1ccccc1N1CCN(C(=O)c2cnn(-c3cccc(Cl)c3)c2C2CCN(C(=O)OC(C)(C)C)CC2)CC1,7.9µM
O=C(c1cc2ccccc2[nH]1)N1CCC(Cc2nncn2CC2CC2)C1 (stereo unspecified),-
COC(=O)c1ccc2nc(C[C@@H]3C[C@@H](C(C)C)[C@H](CNC(=O)COCC(=O)O)C=C3C)[nH]c2c1,-
